Sampled rows, rich in hits. Any-hit rate of the full collection: about 1.2%.
EPAC1 ag: EPAC1 (human) agonism | O95398 | EPAC1 agonist qHTS, biochemical assay; response scale: 100% = response to 6.5 mM cAMP | Potency, µM (top dose mostly 154 µM), inactives show at the highest dose activation, usual class: activators | actives 0.073% (n = 360,000) | AID 720707; also: nearly all actives have a fitted effect of over 60% in size
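Read-out is the fluorescence drop as BODIPY-GDP leaves Rap1B (480 nm excitation, 540 nm emission), recorded every 5 minutes over 30 minutes. Reactions held 100 nM EPAC1, 250 nM Rap1B–BODIPY-GDP and 50 uM GDP, with 6.5 mM cAMP setting full activation.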
VDR inh: blocks the human vitamin D receptor. P11473. Potency, µM, for the others: max response, negative = inhibition, most hits filed as inhibitors. actives 0.93% (n = 400,000). VDR-SRC2-3 peptide fluorescence polarization, 2 h. AID 504847; also: % is scaled to controls: 0 for no effect and ±100 for the full control effect
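Signal is fluorescence polarization, reporting how far test compounds block the interaction of VDR with the SRC2-3 coregulator peptide after a 2 h room-temperature incubation.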
EPAC2 agonist: EPAC2 (human) agonism; AID 720711; EPAC2 activation, biochemical qHTS; response scale: 100% = 6.5 mM cAMP response; actives 0.079% (n = 360,000); Q8WZA2; Potency, µM (top dose mostly 154 µM), without a hit: at the top dose activation, usual class: activators; also: nearly all actives have a fitted effect of over 50% in size
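Fluorescence exchange assay: 100 nM EPAC2 with 250 nM RAP1B-BODIPY-GDP and 50 uM GDP; compounds tested as a concentration-titration series (qHTS). Loss of Rap1-bound BODIPY-GDP fluorescence read at 480/540 nm; data normalized to 6.5 mM cAMP.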
USP1-UAF1 inh: inhibitors of human USP1/UAF1 deubiquitinase; recombinant USP1/UAF1, Ub-Rhodamine cleavage fluorescence; actives 0.23% (n = 390,000); Potency, µM (top dose mostly 57.1 µM), inactives show at the top dose activity change, negative = inhibition, actives largely listed as inhibitors; AID 743255; O94782; also: % is scaled to controls: 0 for no effect and ±100 for the full control effect; nearly all actives have a fitted effect of over 60% in size
Target sequence (O94782 whole entry, looked up): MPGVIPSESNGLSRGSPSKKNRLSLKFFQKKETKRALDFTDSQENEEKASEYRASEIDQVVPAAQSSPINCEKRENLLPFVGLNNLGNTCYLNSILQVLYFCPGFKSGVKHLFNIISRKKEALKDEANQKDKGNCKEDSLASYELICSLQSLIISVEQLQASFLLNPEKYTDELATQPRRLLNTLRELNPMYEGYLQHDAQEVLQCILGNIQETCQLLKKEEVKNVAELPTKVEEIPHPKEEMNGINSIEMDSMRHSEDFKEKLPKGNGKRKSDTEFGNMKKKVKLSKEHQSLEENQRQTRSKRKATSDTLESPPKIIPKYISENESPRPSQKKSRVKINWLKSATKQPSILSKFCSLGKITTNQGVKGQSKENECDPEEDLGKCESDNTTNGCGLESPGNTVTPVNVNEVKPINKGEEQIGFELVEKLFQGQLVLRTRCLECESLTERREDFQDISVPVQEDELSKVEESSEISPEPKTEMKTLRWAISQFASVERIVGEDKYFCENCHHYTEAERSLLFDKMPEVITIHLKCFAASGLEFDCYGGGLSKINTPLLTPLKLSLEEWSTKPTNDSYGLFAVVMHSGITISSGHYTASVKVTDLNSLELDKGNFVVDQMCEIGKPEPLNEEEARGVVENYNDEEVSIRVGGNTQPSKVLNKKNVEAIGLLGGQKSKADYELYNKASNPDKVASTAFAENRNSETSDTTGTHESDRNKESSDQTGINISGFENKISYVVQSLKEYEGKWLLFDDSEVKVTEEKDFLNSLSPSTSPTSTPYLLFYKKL
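In this screen, compounds sit with the deubiquitinase complex (1nM) for 15 min at room temperature before Ub-Rho is added at 150nM final. Fluorescence rise is then followed for 6 reads every 60 seconds.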
EPAC2 antag: blocks human EPAC2 exchange factor; Q8WZA2; EPAC2 GEF exchange of Rap1B-BODIPY-GDP, fluorescence; Potency, µM (series often up to 114 µM), without a hit: top-dose activity, negative = inhibition, actives largely listed as inhibitors; actives 0.18% (n = 360,000); also: % is scaled to controls: 0 for no effect and ±100 for the full control effect; nearly all actives have a fitted effect of over 45% in size
EPAC1 antagonist: blocks human EPAC1 exchange factor. O95398. EPAC1 GEF assay, Rap1b-BODIPY-GDP exchange fluorescence. Potency, µM (series often up to 115 µM), inactives show top-dose activity change, negative = inhibition, hits mostly inhibitors. actives 0.14% (n = 360,000). AID 720709;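 also: plate controls were vehicle for no effect and positive control for full effect; nearly all actives have a fitted effect of over 50% in size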
* marks the source's active call; other numbers are inactive results; u = inconclusive; x = no result given; ! = not confirmed by another sample; [ ] = dose if it differs, or a comment. Calls follow the shape of the dose curve; as a rule, active = well fitted curve in the direction sought with a large enough effect; inconclusive = small, poorly fitted or top-dose-only effect, or another doubt; inactive = no such curve, though single readings can be large; an effect the other way counts as inactive or inconclusive. Potency is read from the fitted curve at half-maximal effect.

SMILES	EPAC1 ag	VDR inh	EPAC2 agonist	USP1-UAF1 inh	EPAC2 antag	EPAC1 antagonist
FC(F)Oc1ccc(/C=N/n2c(Cc3ccc(Br)cc3)n[nH]c2=S)cc1	14%	79µM*	9%	-6%	-16%	-25%
Cc1noc(C)c1-c1ccc2ncnc(NC3CC3)c2c1	x	-19%	x	x	x	x
Cc1ccc(Oc2ccccc2NC(=O)CSCC(=O)Nc2cc(C)on2)cc1	112µM*	-2%	4%	-22%	-7%	-13%
NC(=O)CC[C@H](NC(=O)c1ccc(F)cc1)C(=O)OCC(=O)NCc1ccc(F)cc1	-13%	71µM*	-4%	-10%	-6%	-12%
COCC(=O)Nc1nnc(COc2ccc(Cl)cc2)s1	5%	0%	-20%	-3%	-17%[57.1 µM]	-11%
Nc1cc(-c2ccncc2)c[nH]c1=O	-3%	20µM*	9%	40µM*	1%	u
Cc1cc[n+](CC(=O)c2cccc([N+](=O)[O-])c2)c2ccccc12	11%	16%	7%	-22%	6%	11%
COc1cccc2c1C(=O)c1c(O)c3c(c(O)c1C2=O)C[C@@](O)(C(=O)CO)C[C@@H]3O[C@H]1C[C@H](N)[C@H](O)[C@H](C)O1	u	-4%	6%	32µM*	76%	6%
Cc1ccccc1OCc1nc2c3cnn(-c4cccc(F)c4)c3ncn2n1	x	3%	x	-2%	x	x
COc1cccc(/C(O)=C/c2nc3ccc(C(=O)NCCc4cccc(C)c4)cc3[nH]c2=O)c1	89µM*	-10%	112µM*	2%	-6%	3%
NC(=O)C1=C(c2ccccc2)c2ccccc2C1=O	11%	40µM*	-6%	-14%	-2%	u
CCc1cc(-c2oncc2-c2ccc(OC)cc2)c(O)cc1OC	x	-4%	x	x	x	x
Cc1cccc(NNC(=S)Nc2ccccc2)c1	-14%	x	5%	-25%	-5%	6%
CCOC(=O)c1c(NC(=O)C(C)Oc2ccc(Cl)c(C)c2)sc2c1CCCC2 (stereo unspecified)	x	79µM*	x	12%	x	x
CC[n+]1ccc(/C=C/c2c[nH]c3ccccc23)cc1	u	-2%	100µM*	28µM*	45%	52%
O=C(c1ccco1)N1CCN(/C=C2\Nc3ccccc3C(=O)N2c2ccc(F)cc2)CC1	x	1%	x	x	x	x
COC(=O)C1C(O)CC[C@H]2CN3CCc4c([nH]c5ccccc45)C3C[C@H]12 (stereo partly specified)	x	29%	x	x	x	x
CCN(CC)c1ccc(/C=C2/C(=O)c3ccc(C(=O)O)cc3C2=O)cc1	6%	-1%	9%	13µM*	u	u
COc1ccc2c(c1)O[C@H](c1ccc3c(c1)OCO3)[C@@H](OC(=O)NS(=O)(=O)c1ccc(C)cc1)C2=O	x	9%	x	x	x	x
COc1cc(/C=C2/C(=O)NN(c3ccc(Cl)cc3)C2=O)cc(Br)c1O	-8%	71µM*	-5%	u	-2%	u
COc1ccc(CNc2ncnc3ccc(-c4c(C)noc4C)cc23)c(OC)c1	x	-10%	x	x	x	x
CC(=O)N1CCN(c2ccc(NC(=O)c3cccc(OCc4ccccc4)c3)cc2)CC1	0%	-12%	0%	-18%	-4%	-8%
O=C(CNC(=O)c1ccccc1)N=Nc1c(O)[nH]c2ccc(Br)cc12	-10%	13%	2%	1%	0%	-7%
Cc1ccc(-c2ccc(/C=N\NC(=O)c3cc4c(ccc5ccccc54)o3)o2)cc1[N+](=O)[O-]	0%	5%	8%	-20%	2%	-6%
O=[N+]([O-])c1ccc(N2CCOCC2)cc1O	-9%	-1%	-5%	-13%	-15%	-11%
SMILES	EPAC1 ag	VDR inh	EPAC2 agonist	USP1-UAF1 inh	EPAC2 antag	EPAC1 antagonist
N=c1c2c(ncn1CCCO)Oc1ccc3ccccc3c1C2c1ccccc1 (stereo unspecified)	1%	18%	-1%	-3%	-18%	-8%
CCOC(=O)c1c(NC(=O)c2ccccc2Cl)sc2c1CCCC2	x	12%	x	u	x	x
CC(=C\c1ccccc1)/C=C1/SC(=S)N(CCCC(=O)O)C1=O	-3%	79µM*	2%	-21%	-12%	u
CCOC(=O)c1cc2c(=O)n3ccccc3nc2n(Cc2ccco2)c1=NC(=O)c1ccccc1OC	8%	56µM*!	0%	-7%	-7%	-17%
Cc1cc(Cl)n2c(nc3cc(F)c(F)cc32)c1C#N	-2%	16µM*	-2%	-18%	8%	u
CCOC(=O)C1=C(C)NC(C)=C(C(=O)OC)C1c1ccco1 (stereo unspecified)	-13%	4%	9%	-7%	-19%	-16%
CC(=O)Nc1ccc(S(=O)(=O)/N=C2\C(=O)c3ccccc3C([O-])=C2n2cc[n+](-c3ccccn3)c2)cc1	-7%	-26%	2%	25µM*	1%	14%
CCn1nc(-c2ccccc2)c(-c2ccccc2)c(C(=O)OCCOC)c1=O	x	4%	x	-22%	x	x
CC[N+]1(C)CCC(O)(/C=C/c2ccccc2)C(C(=O)/C=C/c2ccccc2)C1 (stereo unspecified)	-7%	50µM*	-1%	u	2%	2%
Cc1cnc(CNc2ncncc2-c2ccccc2C(F)(F)F)cn1	x	-1%	x	x	x	x
COC(=O)c1ccccc1Nc1ccccc1	0%	-10%	8%	-21%	5%	-3%

Source: PubChem BioAssay (National Center for Advancing Translational Sciences (NCATS))
